CHRM1 antagonist: human M1 muscarinic receptor antagonists, primary screen, CHO-K1 cells, Fluo-8 calcium fluorescence, 1536-well. AID 588852, 2011. CHO-K1 hM1, ACh EC80 antagonist. 360,000 tested, 1.3% active. inhibition, % at 3 µM. Muscarinic acetylcholine receptor M1 (Homo sapiens), P11229;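 active means percent inhibition above its own plate's cutoff, namely the mean of that plate's compound wells plus 3 SD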;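 further: peak over basal fluorescence ratio during 140 s after agonist addition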
Target sequence (P11229 whole entry, looked up): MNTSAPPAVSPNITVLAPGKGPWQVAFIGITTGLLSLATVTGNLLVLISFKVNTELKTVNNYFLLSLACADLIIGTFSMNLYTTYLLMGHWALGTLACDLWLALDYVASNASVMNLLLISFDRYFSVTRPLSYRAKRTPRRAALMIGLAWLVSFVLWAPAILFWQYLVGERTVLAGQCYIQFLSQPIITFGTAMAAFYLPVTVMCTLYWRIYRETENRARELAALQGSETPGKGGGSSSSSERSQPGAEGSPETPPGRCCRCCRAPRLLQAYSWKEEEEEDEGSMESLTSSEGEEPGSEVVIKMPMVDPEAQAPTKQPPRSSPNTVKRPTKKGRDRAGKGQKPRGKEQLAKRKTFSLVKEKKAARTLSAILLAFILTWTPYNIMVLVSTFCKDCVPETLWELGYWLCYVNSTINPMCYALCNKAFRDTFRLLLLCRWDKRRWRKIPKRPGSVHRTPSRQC
M1 ag: human M1 muscarinic receptor agonists, primary screen, Fluo-8 calcium fluorescence, CHO-K1 cells, HTS. CHO-K1 hM1, agonist mode; 0% DMSO, 100% acetylcholine EC100. activation, % at 3 µM. 360,000 tested, 0.33% active;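 active means activation above the run's mean compound activation plus 3 SD, cut at about 16% in these data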;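 further: peak over basal fluorescence ratio within a 140 s kinetic read after compound addition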
M1 PAM: human M1 muscarinic receptor positive allosteric modulators, primary screen, CHO-K1 cells, Fluo-8 calcium fluorescence, 1536-well; Muscarinic acetylcholine receptor M1 (Homo sapiens), P11229; activation, % at 3 µM; 360,000 tested, 0.088% active; CHO-K1 hM1, ACh EC20; 0% = ACh EC20, 100% = maximal ACh; AID 588819, 2011; in the data active means activation above about 19%, passing the limit was not always enough
CHO-K1 Ca ag: counter-screen for M1 agonists: effect in parental CHO-K1 cells; Fluo-8 calcium fluorescence; scaled to maximal ATP response, vehicle zero; activation, % at 3 µM; 360,000 tested, 0.48% active; AID 602248, 2012; in the data active means activation above about 15%;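 further: untransfected CHO-K1 host cells lacking M1 receptor as counterscreen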
CHO-K1 Ca PAM: nonselective calcium activators in parental CHO-K1 cells, primary screen, counter-screen for M1 PAM project, cell-based, Fluo-8 calcium fluorescence, full deck, 1536-well; ATP EC20; 0% at ATP EC20, 100% at ATP max; activation, % at 3 µM; 360,000 tested, 0.02% active; AID 602247, 2012;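 active means activation above the run cutoff, the mean activation of all test compounds plus 3 SD, cut at about 40% in these data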;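 further: peak over basal fluorescence ratio in a 140 s read after ATP addition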
CHO-K1 Ca antag: nonselective inhibitor or artifact in parental CHO-K1 cells | ATP-induced calcium, Fluo-8 fluorescence | inhibition, % at 3 µM | 360,000 tested, 0.6% active | AID 602250;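 active means inhibition above a per-plate cutoff, the plate's mean sample inhibition plus 3 SD, cut at about 24% in these data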
Each line names hits and unclear results; the compound was inactive in the other large screens. This is a sample that favours compounds with a hit; in the whole collection about 2.3% have one here.

O=C(COc1ccc2ccc(=O)oc2c1)Nc1cccc(S(=O)(=O)N2CCCCC2)c1	CHO-K1 Ca ag 17
Cc1c(C)c2ccc(OCC(=O)N[C@@H](Cc3c[nH]c4ccccc34)C(=O)O)cc2oc1=O	CHO-K1 Ca antag 29
CCCN(CC(=O)Nc1ccccc1C)C(=O)c1cccc(S(=O)(=O)N2CCc3ccccc3C2)c1	CHRM1 antagonist 35
CCOCCCNC(=O)c1c(C)[nH]c(C(=O)OCC)c1C	none
CCCCN(C)CCCNC(=O)c1cccc(N2CCCC2=O)c1	none
CCOC(=O)N1CCN(C(=O)c2ccc(NS(=O)(=O)c3ccc(C)cc3)cc2)CC1	none
Clc1ccc(-c2nc3c4ccccc4ccn3c2Cc2ccccc2)cc1	none
c1ccc(-c2csc3ncnc(NCC4COc5ccccc5O4)c23)cc1 (stereo unspecified)	none
COc1cccc(C(=O)NCCS(=O)(=O)NCc2ccco2)c1	CHO-K1 Ca antag 36.8
O=C(CSc1nnc(-c2cccnc2)s1)Nc1ccnc2ccccc12	CHRM1 antagonist 34.4, CHO-K1 Ca antag 25.6
CCC1Oc2ccccc2N(CC(=O)NCCCN2CCOCC2)C1=O (stereo unspecified)	CHO-K1 Ca antag 27
CCC(C(=O)N1CCN(c2ncccn2)CC1)c1ccccc1 (stereo unspecified)	CHRM1 antagonist 27.3
c1ccc(-c2ccccc2OCCOCCN2CCCCC2)cc1	none
Cc1cccc(N2CC(O)(c3cccs3)[N+]3=C2CCCC3)c1C (stereo unspecified)	CHRM1 antagonist 37
Cc1nc2ccccc2cc1OCc1ccccc1	CHRM1 antagonist 18
CCOCCCNC(=O)c1[nH]c(C)c(C(C)=O)c1C	CHO-K1 Ca antag 24.0
C=CCNC(=O)c1oc2ccc(S(=O)(=O)N3CCC4(CC3)OCCO4)cc2c1C	none
O=C(CN1CCN(S(=O)(=O)c2ccc(Br)cc2)CC1)Nc1ccc(F)cc1	none
Nc1ccc(S(=O)(=O)c2ccc(N)cc2)cc1	CHO-K1 Ca antag 26.2
CC(Cc1ccccc1)NC(=O)CSc1nc2nc3c(cc2c(=O)n1-c1ccccc1)COC(C)(C)C3 (stereo unspecified)	M1 ag 16.2
CCOC(=O)[C@@H]1[C@H]2COc3ccccc3[C@H]2N2C(=O)N(c3ccc(C(F)(F)F)cc3)C(=O)[C@]12C	CHRM1 antagonist 34.2
Cc1cnc(NC(=O)CSc2ncc(-c3ccccc3)n2Cc2ccco2)s1	M1 ag 21
Cc1nc2c(nnn2Cc2ccccc2Cl)c(=O)[nH]1	none
FC(F)(F)c1nnc2c(Sc3ccc(Cl)cc3)nc3ccccc3n12	CHO-K1 Ca antag 38.7
COc1ccc(SCCN2CC[C@@H](C)CCC2=O)cc1	CHO-K1 Ca antag 24.0
COc1ccc(-c2nc3c(c(SCC(=O)N4CCOCC4)n2)COC(C)(C)C3)cc1	CHO-K1 Ca antag 30
N#C/C(=C\C=C\c1ccccc1)C(=O)NCc1ccco1	none
Cc1nc2ccc(NC(=S)NC(C)C)cc2nc1C	none
COc1ccc(C(=O)NC(C)CCc2ccccc2)cc1[N+](=O)[O-] (stereo unspecified)	none
Cc1ccc(Cc2c(C)nc3nc(SCC(=O)NCCCN4CCOCC4)nn3c2C)cc1	none
COc1cc(N2C(=O)c3ccccc3C2=O)c(Cl)cc1C(=O)OCC(=O)NCc1ccco1	CHO-K1 Ca antag 28
CC(C)c1ccc(/C=C2\SC(=O)N(CC(=O)NC3C=CS(=O)(=O)C3)C2=O)cc1 (stereo unspecified)	CHRM1 antagonist 43
CCNC(=S)Nc1ccc2c(c1)c(=O)n(C)n2-c1ccc(C(C)(C)C)cc1	none
Cc1ccc(-n2nnnc2SCn2nnc3ccccc3c2=O)c(C)c1	CHO-K1 Ca antag 24
CCn1c(=O)cc(SCC(=O)Nc2ccc3c(c2)OCO3)c2ccccc21	none
Cc1sc2ncnc(NCC3COc4ccccc4O3)c2c1C (stereo unspecified)	CHO-K1 Ca antag 27
Cc1ccc(OCCCCn2ccnc2)c([N+](=O)[O-])c1	none
CC(C)NS(=O)(=O)c1ccc(OCC(=O)N2CCN(c3ccccc3)CC2)cc1	none
CCNC(=O)C1(C)CCCN(Cc2cccc(Oc3ccccc3)c2)C1 (stereo unspecified)	none
CC(C)(C)NC(=O)C1c2ccccc2OCC(=O)N1Cc1ccccc1 (stereo unspecified)	none (no result: CHRM1 antagonist, M1 ag, M1 PAM)
Cc1ccccc1CNC(=O)c1ccc2nc([C@@H]3O[C@H](CO)[C@H](O)[C@H](O)[C@H]3O)[nH]c2c1	none
CCOc1ccc(-c2noc(-c3csc([C@@H]4O[C@H](CO)[C@H](O)[C@H](O)[C@H]4O)n3)n2)cc1	none
Cc1ccc(S(=O)(=O)N2[C@@H](c3cccc(Cl)c3)C(C(=O)OC(C)(C)C)=CC[C@H]2c2ccc(C(C)C)cc2)cc1	none
COc1cccc(C(=O)c2c(C)c(CCC#N)n3ccccc23)c1	CHO-K1 Ca ag 25.1
COc1ccc(C(C)(C)C)cc1NS(=O)(=O)c1cccc2cccnc12	M1 PAM 32
O=C(NCCO)c1cccc(-c2cnc3cccnn23)c1	none
CN1CCN(C(=O)Nc2cccc(-c3ccccc3)c2)CC1	CHRM1 antagonist 31
Cc1oc(-c2cccc3ccccc23)nc1CN1CCN(c2ncnc3ccccc23)CC1	CHO-K1 Ca ag 23
COc1ccc(S(=O)(=O)N2CCOCC2)cc1NC(=O)c1ccc(=O)[nH]c1	CHO-K1 Ca antag 54.3
CCN1CCc2nc(NC(=O)c3ccccc3)sc2C1	none
CCCc1cc(N2CCCC(C(=O)NCc3ccc4c(c3)OCO4)C2)n2ncnc2n1 (stereo unspecified)	M1 PAM 28.1
CN(c1ccccc1)c1ccc(/C=C/[N+](=O)[O-])cc1	CHRM1 antagonist 64.0, M1 ag 22.8, CHO-K1 Ca ag 20.1, CHO-K1 Ca antag 28.2
CC(C)C[C@H]1CNC(=O)C(=O)N1CC1CCN(CC2CCC(C)CC2)CC1 (stereo partly specified)	CHRM1 antagonist 39
CCCCCCN1C[C@H](O)[C@@H](n2cc(C3CC3)nn2)C[C@@H]1c1ccccc1	none
Nc1cc(-c2ccccc2)n2c(n1)nc1ccccc12	CHRM1 antagonist 92.4
Cc1ccc(-n2nc(C(=O)c3ccccc3)n3c(=O)cc(-c4ccccc4)nc23)cc1	CHRM1 antagonist 37
CCCc1cc(Nc2ccccc2OCC)n2ncnc2n1	CHO-K1 Ca antag 28
O=C(c1ccc(Cl)cc1)C1CCCN(Cc2cnn(-c3ccccc3)c2)C1 (stereo unspecified)	none

Source: PubChem BioAssay
